# Source: PubChem
# Shown are actives, neighbours in structure and some others; about 2.4% of the full set was active somewhere.
# GLP-1R inv ag = GLP-1 receptor (human) inverse agonism; P43220; HEK293 GLP-1R CRE-luciferase, luminescence, 24 h; GLP-1R form is constitutively active; Potency, µM (titrated, usually from 38.3 µM), without a hit: at the highest dose activity change, negative = inhibition, usual class: inhibitors; AID 624417; 410,000 tested, 1.6% active; also: potency is read from the fitted curve at half-maximal effect; % is scaled to controls: 0 for no effect and ±100 for the full control effect; nearly all actives have a fitted effect of over 55% in size
# Target sequence (P43220 whole entry, looked up): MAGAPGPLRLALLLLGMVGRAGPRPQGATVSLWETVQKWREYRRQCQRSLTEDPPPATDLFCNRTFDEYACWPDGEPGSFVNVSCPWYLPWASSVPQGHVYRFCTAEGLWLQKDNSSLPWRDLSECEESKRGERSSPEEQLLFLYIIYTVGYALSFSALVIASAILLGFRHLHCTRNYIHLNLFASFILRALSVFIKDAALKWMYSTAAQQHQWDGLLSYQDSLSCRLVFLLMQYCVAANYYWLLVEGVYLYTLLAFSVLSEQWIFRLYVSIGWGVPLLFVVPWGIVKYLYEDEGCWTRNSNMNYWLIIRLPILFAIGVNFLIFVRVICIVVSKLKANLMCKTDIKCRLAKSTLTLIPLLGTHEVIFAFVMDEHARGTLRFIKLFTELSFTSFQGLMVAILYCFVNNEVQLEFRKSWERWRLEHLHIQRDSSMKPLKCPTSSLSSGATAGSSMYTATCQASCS
#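 HEK293 cells stably co-expressing constitutively active GLP-1R and a cAMP-responsive luciferase reporter were seeded in DMEM with 10% Nu serum, given compounds after 12 h, and incubated 24 h at 37 deg C. Luminescence was then read.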
# TRHR agonist = agonists of human TRH receptor | activation, % at 2 µM | P34981 | TRHR cells, calcium flux fluo-8, FDSS agonist mode | AID 493084 | 360,000 tested, 0.18% active; in the data active = activation above about 30%; also: 0% is about no effect
#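 TRHR-expressing cells, plated overnight in medium with 10% serum, were loaded with fluo-8 calcium dye at room temperature. After a 10 s baseline, library compound was pin-added and calcium release was recorded kinetically (ex 480/em 530) as agonist response.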
# GLP1R ag = GLP-1 receptor (human) agonism; P43220; HEK293 GLP-1R CRE-luciferase, luminescence, 4-6 h; cells express a hypersensitive GLP-1R form; Potency, µM (top dose mostly 45.6 µM), inactives show top-dose activation, actives largely listed as activators; 380,000 tested, 0.007% active; also: potency is read from the fitted curve at half-maximal effect; % of control where 0% means no effect
# PTHR1 agonist = PTHR1 (human) receptor agonism. Q03431. HEK293 GP2 PTHR1 cells, GloSensor cAMP luminescence, 1 h. Potency, µM (top dose mostly 115 µM), for the others: at the top dose activation, actives largely listed as activators. 410,000 tested, 0.075% active; also: potency is read from the fitted curve at half-maximal effect; nearly all actives have a fitted effect of over 55% in size
#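 HEK-293-derived GP2 cells expressing PTHR1 and a GloSensor cAMP reporter, 3,000/well, plated overnight, given luciferin plus IBMX (each 0.5 mM as added) for 1 h at 37 °C, then compound for 1 h at 37 °C. Luminescence was read after 15 min at room temperature.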
# HEK293 tox = cytotoxicity in counter-screen for GLP-1R inverse agonists | HEK293 cAMP-luciferase reporter cells, luminescence, 24 h | Potency, µM (highest dose often 38.3 µM), for inactives: at the highest dose activity change, negative = inhibition, hits mostly inhibitors | 410,000 tested, 0.13% active | AID 624418;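 also: loss of luciferase light is scored as toxicity; potency is read from the fitted curve at half-maximal effect; % is scaled to controls: 0 for no effect and ±100 for the full control effect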
#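 Here, cytotoxicity is scored as loss of luminescence. The MLSMR collection was tested on cells seeded in medium containing 10% Nu serum, with a 24 hr compound exposure preceded by 12 hours of culture.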
# TRHR PAM = TRH receptor (human) allosteric enhancement; TRHR cells, fluo-8 calcium fluorescence, EC20 TRH enhancement; enhancement, % at 2 µM; 360,000 tested, 0.66% active; in the data active = enhancement above about 30%; also: 0% is about no effect
#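 TRHR-expressing cells loaded with fluo-8 calcium dye were read kinetically (ex 480/em 530) during compound addition, then stimulated with an EC20 of TRH (10 nM final). Enhancement of the Gq-mediated intracellular calcium response was scored.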
# Active calls of the source: *; i = inactive; ? = inconclusive; . = no result given; [ ] = another dose, or the depositor's remark. Unless noted, calls follow the shape of the dose curve; as a rule, active = well fitted curve in the direction sought with a large enough effect; inconclusive = small, poorly fitted or top-dose-only effect, or another doubt; inactive = no such curve, though single readings can be large; an effect the other way counts as inactive or inconclusive.
SMILES,GLP-1R inv ag,TRHR agonist,GLP1R ag,PTHR1 agonist,HEK293 tox,TRHR PAM
N=C1N(c2ccccc2)C(=S)C(=Nc2ccccc2)N1c1ccccc1,12.6µM*,.,10.9%,-11.5%,-0.6%,.
Cc1ccc(S(=O)(=O)NCC(=O)OCC(=O)N(C)C2CCS(=O)(=O)C2)cc1 (configuration not stated),6.4%,0.2,1.0%,-16.2%,13.3%,11.0
CCOC(=O)/C(=C/C=C1\Sc2cc(OCC)c(OCC)cc2N1CC)C(C)=O,-2.6%,244.1*,14.8%,-3.2%,-2.7%,48.1*
O=C(NCc1nc(-c2ccc(Cl)cc2)no1)c1ccc2c(c1)OCO2,?,-0.9,1.7%,-63.3%,1.3%,1.7
COc1ccc(N2CCN(S(=O)(=O)CCNC(=O)Cc3ccc(-c4ccccc4)cc3)CC2)cc1,9.0%,0.3,.,28.2µM*,6.8%,5.8
CCOC(=O)C(C)N1C(=O)S/C(=C/c2cc(C)n(-c3ccccn3)c2C)C1=O (configuration not stated),10µM*,1.3,0.0%,-53.9%,-34.4%,4.1
COc1ccccc1N(Cc1ccccc1)S(=O)(=O)c1cccc(C(=O)Nc2cc(C)ccn2)c1,4.47µM*,1.6,-0.4%,-73.8%,8.9%,5.6
CCc1sc(C(=O)Nc2nc(C)cs2)cc1C,10µM*,0.1,3.6%,i,?,1.6
Cc1cc(=O)[nH]c(SCC(=O)N2CCN(C(c3ccccc3)c3ccccc3)CC2)n1,5.62µM*,0.4,-0.4%,i,13.3%,4.1
Cc1cccc(NC(=O)CCC(=O)N/N=C/c2ccco2)c1C,0.3%,-0.3,-10.9%,-23.8%,-14.9%,33.5*
COc1ccc(-c2nc3ccccc3n2Cc2ccc(C)cc2)cc1,?,0.1,3.3%,-13.4%,-26.1%,0.7
CC(C)OC(=O)C(=O)NNc1ccccc1,?,-2.5,5.4%,i,-20.5%,3.0
COC(=O)[C@@H]1C[C@]2(OC(=O)c3ccccc3)C=CC(=O)C[C@@H]2N1C(=O)OCc1ccccc1,7.08µM*,-0.1,-5.9%,-93.5%,0.3%,4.2
CCOC(=O)c1cc(-c2cccs2)nc2c1c(C)nn2-c1ccccn1,?,0.7,15.7%,-4.5%,3.55µM*,-4.8
Cc1ccc2scc(N3CCN(c4ccc(F)cc4)CC3)c(=O)c2c1,-10.8%,-0.2,.,i,-13.8%,38.6*
CC1CC(C)CN(S(=O)(=O)c2ccc(NC(=O)CN3CCCCCC3)cc2)C1 (configuration not stated),11.2µM*,-0.1,11.1%,-4.1%,?,8.6
COc1cccc(NC(=O)CN(C)C(=O)/C=C/c2cn(-c3ccccc3)nc2-c2ccc(C)cc2)c1,2µM*,0.9,-6.7%,i,6.4%,5.3
CCN1/C(=C\C=C2\C(=O)N(C)C(=S)N2C)Sc2ccccc21,29.8%,1.3,1.6%,-2.5%,9.7%,4.5
Cc1ccc(CNC(=O)[C@H]2O[C@@H](n3cnc4c(N)ncnc43)[C@H](O)[C@@H]2O)o1,2.4%,.,3.6%,-17.0%,4.7%,.
Cc1ccc(NC(=O)C2CCCN2S(=O)(=O)c2ccc3c(c2)n(C)c(=O)c(=O)n3C)cc1 (configuration not stated),31.6%,0.2,10.0%,15.2%,3.3%,2.0
OC[C@@H]1CN(Cc2ccc(F)cc2)C[C@H](n2cnc3c(Nc4ccccc4)ncnc32)O1,-14.7%,.,-0.3%,-8.7%,0.8%,.
CN1CCN(c2nc(-c3ccccc3)c3cc(Cl)ccc3n2)CC1,-33.0%,-0.2,1.2%,i,117.3%,-3.6
COC(=O)c1cn(C(=O)c2ccc(C)cc2C)c2ccccc12,5.01µM*,0.5,-0.4%,-33.8%,-11.8%,8.3
Cc1cc(C(=O)COC(=O)c2cccnc2Cl)c(C)n1C,7.08µM*,.,-6.2%,-56.5%,1.2%,.
COc1ccc(-c2cc3c(c4c2ccn4C)C2CCC3O2)cc1OC (configuration not stated),1.3%,.,-0.5%,-41.3%,1.0%,.
SMILES,GLP-1R inv ag,TRHR agonist,GLP1R ag,PTHR1 agonist,HEK293 tox,TRHR PAM
O=C(c1c(F)cccc1F)N(Cc1ccccc1)Cc1ccccc1,?,-0.1,11.6%,-18.8%,0.0%,-0.7
CCCCN(CCCC)/C(N)=N/c1nc(C)cc(C)n1,3.98µM*,0.4,3.3%,-2.1%,?,-11.1
COc1ccc(Cn2c(=O)c3oc4ccccc4c3n(Cc3cccc(C)c3)c2=O)cc1,1.8%,-0.6,.,20.0%,9.0%,-1.4
O=C(Nc1ccccc1)c1cnc[nH]1,-1.7%,0.0,-3.7%,i,0.9%,-3.0
Cc1ccc(C(=O)Nc2cc(C(F)(F)F)ccc2-n2cncn2)o1,14.8%,-2.9,-6.5%,-11.6%,-27.9%,2.8
CC(C)C[C@@H](CN1CCC[C@@H]1CN1C(=O)C(=O)NC[C@@H]1Cc1ccc(O)cc1)N1C[C@H](Cc2ccc(O)cc2)N(CC2CCCCCC2)C(=O)C1=O,7.5%,.,3.4%,-0.4%,-5.0%,.
COc1ccc(CCNC(=O)c2cc(Nc3cc(C)cc(C)c3)nc3ccccc23)cc1OC,4.47µM*,-0.7,-8.6%,-43.3%,2.9%,2.1
CC(C)(C=O)Cc1cc(C(C)(C)C)c(O)c(C(C)(C)C)c1,11.2µM*,0.1,4.3%,-59.5%,-12.8%,-0.2
Cc1cc(C)c2nc(N3CCC(C(=O)NCc4cccnc4)CC3)sc2c1,-17.4%,-2.5,9.7%,-12.8%,-0.2%,1.7
CC1(c2ccccc2)CC(C)(C)N2C(=O)C3(C(C#N)=C(N)Oc4cc(O)ccc43)c3cccc1c32 (configuration not stated),5.62µM*,-0.4,-12.7%,-30.4%,?,4.7
Cc1ccc(C(=O)Nc2cc(Cl)ccc2-n2cncn2)o1,32.0%,0.2,4.8%,i,-2.3%,35.6*
COc1cc(OC)cc(C(=O)NCCOC23CC4CC(CC(C4)C2)C3)c1,10µM*,-0.7,5.9%,i,0.5%,3.2
COc1ccc(NC(=O)C(=O)N/N=C/c2cccnc2)cc1,20.1%,0.8,4.8%,i,1.1%,-1.1
Cc1cccc(-c2nc(CN3CCCC(C(=O)NC4CCCCCC4)C3)c(C)o2)c1 (configuration not stated),?,1.3,-1.0%,-1.0%[57.5 µM],?,2.2
COc1ccnc(Oc2ccc(F)cc2)c1C(=O)N/C=N/OCc1c(Cl)cccc1Cl,10µM*,-0.2,6.5%,i,4.2%,-4.1
CC1CCN(C2CCN(C(=O)c3ccccc3F)CC2)CC1,-3.1%,0.6,0.6%,i,1.9%,-1.5
CCOC(=O)c1ccc(N2C(=O)c3n[nH]c(-c4ccco4)c3C2c2ccc(F)cc2)cc1 (configuration not stated),?,4.6,-5.8%,-18.9%,-24.0%,7.3
